# tim10-1 inh: tim10-1 yeast growth inhibition | inhibition, % at 20 µM | actives 2.2% (n = 330,000) | S. cerevisiae tim10-1 ts strain growth, BacTiter-Glo, 24 h | AID 463190;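 active means inhibition of at least 40%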;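 further: mutant grown at 25 °C; 0% = DMSO wells with yeast and 100% = wells holding no yeast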
# tim23-1 inh: tim23-1 yeast growth inhibition | S. cerevisiae tim23-1 growth, BacTiter-Glo luminescence, 24 h | inhibition, % at 20 µM | actives 1.3% (n = 330,000);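 active means growth inhibition of the mutant yeast at or above 50%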;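 further: temperature-sensitive mutant grown at 25 °C; plate controls were DMSO-treated mutant yeast for no effect and medium wells lacking yeast for full effect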
# TIM10 inh: inhibits growth of TIM10 yeast strain; actives 1.4% (n = 330,000); inhibition, % at 10 µM; S. cerevisiae TIM10 strain growth, BacTiter-Glo luminescence, 24 h;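 active means inhibition of 40% or more at the single tested concentration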;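 further: wild-type TIM10 isogenic control strain grown at permissive 25 °C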
# SKKanGAS inh: blocks kanamycin growth of S. pyogenes SKKanGAS strain. BacTiter-Glo, 6 h. inhibition, % at 7.5 µM. actives 1.3% (n = 300,000). AID 1662;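 active means mean replicate score, as percent of positive control median, at least 50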;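 further: strain carries kanamycin resistance gene driven by streptokinase promoter and grows in 40 µg/ml kanamycin; loss of luminescence reflects streptokinase promoter inhibition or plain growth inhibition; 0% = median of DMSO wells and 100% = positive control at its reference dose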
# NALP3 yeast inh: blocks the NALP3 inflammasome reconstituted in yeast; AID 2825; inhibition, % at 10 µM; Yeast reconstituted NLRP3/ASC/caspase-1, beta-gal luminescence, 24 h; actives 0.39% (n = 330,000);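 active means inhibition of 50% or more; inactive means inhibition below 50%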;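 further: plate controls were induced DMSO wells for no effect and uninduced yeast grown without galactose for full effect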
# tim10-1 confirm: confirmation of tim10-1 mutant yeast growth inhibitors. S. cerevisiae tim10-1 ts strain growth, BacTiter-Glo, 24 h. inhibition, % at 20 µM. actives 56% (n = 7,400). shares compounds with tim10-1 inh. AID 463213;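 active means inhibition of yeast growth at or above a set limit in either of two repeat tests at 20 µM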;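 further: tim10-1 mutant grown at permissive 25 °C to find synthetic lethal compounds; 0% = DMSO yeast wells and 100% = medium wells without yeast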
# TIM10 conf: TIM10 yeast growth inhibition, confirmed. shares compounds with TIM10 inh. S. cerevisiae tim10 strain growth, BacTiter-Glo luminescence, 24 h. inhibition, % at 10 µM. actives 63% (n = 4,600). AID 463215;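 active means inhibition of yeast growth at or above a set limit in either of two replicates at 10 µM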;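 further: this counterscreen used the strain with wild-type TIM10; 0% = yeast with DMSO and 100% = medium wells lacking yeast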
# Active calls of the source: *; · = not tested or not shown. Rows were chosen to be rich in hits. Some 4.6% of all compounds tested hit in one or more screens of this group.
SMILES,tim10-1 inh,tim23-1 inh,TIM10 inh,SKKanGAS inh,NALP3 yeast inh,tim10-1 confirm,TIM10 conf
CC(=O)OCn1ncc(N2CCOCC2)c(Br)c1=O,1,-1,4,5,11,·,·
Nc1nc2ccc(C(=O)Nc3ccccc3)cc2s1,11,26,12,7,13,·,·
CCOc1ccc(C(c2c(NC(=O)c3ccccc3)sc(C)c2C)N2CCN(CCO)CC2)cc1 (configuration not stated),29,26,25,-3,-2,·,·
COc1ccc(C(=O)n2nnc3ccccc32)cc1Br,52*,40,40*,-6,8,22,0
O=C(NC(=S)NCCCN1CCOCC1)c1ccc([N+](=O)[O-])cc1,-9,-12,-5,7,10,·,·
COc1ccccc1C(c1nnnn1CCc1ccccc1)N1CCCCCC1 (configuration not stated),42*,41,43*,0,9,26,-22
CN(C)c1ccc(/C=N/n2c(COc3ccccc3)n[nH]c2=S)cc1,3,20,13,1,19,·,·
CN(C)C(CNC(=O)c1cc2ccccc2o1)c1ccco1 (configuration not stated),-4,-13,-5,·,7,·,·
O=C1CC(N2CCN(c3ccc(Cl)cc3)CC2)C(=O)N1c1ccccc1 (configuration not stated),-12,11,-9,4,20,·,·
C=C1CCC[C@]2(C)C[C@H]3OC(=O)C(CNC(C)CC)[C@H]3CC12 (some centres not stated),43*,31,30,0,1,37*,·
CCOC(=O)c1cnc2c(ccc3ccccc32)c1NCCN(C)C,55*,39,77*,3,26,50*,50*
O=C(CCCCl)NC(=S)Nc1cc(C(F)(F)F)ccc1N1CCOCC1,53*,48,57*,-21,4,48*,50*
Cc1ccc(C(=O)OC(C)C(=O)Nc2ccc3c(c2)OCO3)c(O)c1 (configuration not stated),1,7,-2,·,11,·,·
CN(C)S(=O)(=O)c1cccc(NC(=S)Nc2ccc(Cl)cc2Cl)c1,23,15,16,-17,-14,·,·
CCS(=O)(=O)c1ccc2oc(Nc3cc(C)cc(C)c3)nc2c1,47*,43,43*,-14,-43,37*,37*
Cc1ccc(-c2cc(NC(=O)c3ccccc3[N+](=O)[O-])n[nH]2)cc1,4,7,10,0,18,·,·
CCOC(=O)Cc1csc(Nc2ccc(Cl)cc2)n1,52*,40,48*,-19,-52,41*,36*
O=C(COc1ccccc1F)Nc1ccc(S(=O)(=O)NCc2ccco2)cc1,46*,28,40*,-9,-17,33*,-17
CCOc1cccc2sc(N(CCCN(C)C)C(=O)c3ccc(S(=O)(=O)N4CCc5ccccc5C4)cc3)nc12,45*,15,42*,6,26,23,32*
Cc1ccc(O)c(NC(=O)c2cc(C)no2)c1,14,4,-4,-1,14,·,·
Cc1cc(C)c(C)c(S(=O)(=O)ON2C(=O)c3ccccc3C2=O)c1C,59*,36,27,-7,23,61*,·
CCCc1[nH]nc2c1C(c1cn[nH]c1-c1ccc(F)cc1)C(C#N)=C(N)O2 (configuration not stated),44*,44,41*,-15,-11,48*,34*
Cc1ccc(OCCNC(=O)CCNS(=O)(=O)c2ccc3ccccc3c2)cc1,-1,15,-2,·,9,·,·
Cc1ccc(-c2csc(-c3c[nH]c4ccccc34)n2)c(C)c1,41*,41,43*,92*,29,39*,48*
O=C(Cc1ccccc1)Nc1nc(-c2cccs2)cs1,36,34,25,28,22,·,·
SMILES,tim10-1 inh,tim23-1 inh,TIM10 inh,SKKanGAS inh,NALP3 yeast inh,tim10-1 confirm,TIM10 conf
CCc1ccc(C(=O)CN(C#N)c2nc(C)cc(C)n2)cc1,42*,35,48*,14,9,15,-36
COc1ccc(CN2C[C@H]3CCCN3c3cc(Br)ccc3S2(=O)=O)cc1,21,41,6,·,·,·,·
CC(C)(C)OC(=O)N[C@@H](Cc1ccccc1)c1nnc(S(=O)(=O)Cc2ccccc2)o1,73*,48,59*,·,12,55*,46*
CC(C)Oc1cccc(C2NC(=O)c3ccccc3O2)c1 (configuration not stated),26,34,13,-2,17,·,·
Cc1cc(C)n(-c2nc(NCC(C)O)c3c4c(sc3n2)CCCC4)n1 (configuration not stated),36,39,24,0,15,·,·
Cc1ccc(-c2nc(-c3ccccn3)no2)cc1[N+](=O)[O-],8,18,1,19,18,·,·
CC1CCN(S(=O)(=O)c2cc(Br)cc(C(=O)NC3=NCCS3)c2)CC1,46*,34,41*,4,-2,32*,40*
N/C(=N\OC(=O)CC1CCCCC1)c1cccc([N+](=O)[O-])c1,56*,38,46*,-2,6,65*,36*
Cc1ccnc(SCc2cc(=O)c(OC(=O)c3ccc(Br)o3)co2)n1,46*,38,37,-7,1,29*,·
COc1ccc(N(CC(O)CN2CCOCC2)S(=O)(=O)c2ccccc2)cc1 (configuration not stated),0,2,0,-3,0,·,·
Cc1cccc(NC(=O)c2cc3n(n2)C(C(F)(F)F)CC(c2ccc4c(c2)OCO4)N3)c1 (configuration not stated),41*,42,62*,50*,21,47*,60*
CCC(c1ccccc1)c1nnc(NC(=O)c2ccco2)s1 (configuration not stated),7,10,8,0,-1,·,·
CCOC(=O)C1(CCCc2ccccc2)CCN(C(=O)CCc2cnn(C)c2)CC1,53*,39,43*,-2,3,41*,31
O=C(Oc1ccc(C(=S)N2CCOCC2)cc1)c1ccc([N+](=O)[O-])cc1[N+](=O)[O-],35,35,4,-2,6,·,·
S=C(NNc1cccc(Cl)c1)NC1CCCCC1,49*,40,61*,-11,-1,41*,55*
NC(=O)Cc1ccc(C(=O)CSc2nnc(-c3ccncc3)n2C2CC2)s1,14,10,-5,·,5,·,·
CC(=O)Nc1ccc(C(=O)OCc2ccc(Cl)cc2)cc1,49*,28,50*,-4,32,48*,35*
Nc1[nH]n2c(=O)c3c(nc2c1N=Nc1ccccc1)CCCC3,19,17,9,2,17,·,·
